Columns and labels:
Type in all cases: functional
Plasmodium falciparum [1] = assay: GSK_TCMDC: Inhibition of Plasmodium falciparum 3D7 in whole red blood cells, using parasite LDH activity as an index of growth. Test compounds present at 2uM
Plasmodium falciparum [2] = assay: GSK_TCMDC: Inhibition of Plasmodium falciparum Dd2 in whole red blood cells, using parasite LDH activity as an index of growth. Test compounds present at 2uM
HepG2 = assay: GSK_TCMDC: Percent inhibition of human HepG2 cell line. Test compounds present at 10uM.

SMILES | Inhibition (Plasmodium falciparum [1]) [%] | Inhibition (Plasmodium falciparum [2]) [%] | Inhibition (HepG2) [%]
O=C(NC1CCN(Cc2ccccc2O)C1)c1ccc(-c2ccccc2)cc1.O=C(O)C(F)(F)F (centres undefined) | 99 | 25 | 0
O=C(Nc1ccccc1-c1ccccc1)C1CCCN1C(=O)Nc1ccc(Cl)cc1 (centres undefined) | 96 | 90 | 0
CCCN(CCC)S(=O)(=O)c1ccc(C(=O)Nc2nc3ccc(-c4cc(=O)[nH]c(Nc5ccccc5Cl)n4)cc3[nH]2)cc1 | 100 | 98 | 1
O=C1CCCC1Sc1nc2ccccc2c(=O)n1-c1ccc(Cl)c(Cl)c1 (centres undefined) | 97 | 42 | 10
Cc1ccc(NC(=O)Nc2ccc(Cl)cc2)cc1-c1cccc(C(=O)Nc2ccc(F)cc2)c1 | 96 | 52 | 8
COc1ccc2nc(N)nc(C)c2c1 | 90 | 1 | 5
N[C@@H](Cc1ccc(O)cc1)C(=O)NC(c1ccccc1)c1c(O)ccc2ccccc12.O=C(O)C(F)(F)F (some centres undefined) | 95 | 95 | 6
CN1CCC(C(=O)N(Cc2ccc(-c3ccc(CNCCc4ccccc4)cn3)cc2)C2CCN(Cc3ccccc3)CC2)CC1.O=C(O)C(F)(F)F | 100 | 99 | 24
CSc1cccc(NC(=O)Nc2ccc(I)c(OCCN(C)C)c2)c1 | 97 | 19 | 14
O=C(Nc1ccc(C(F)(F)F)cc1)c1cc(Br)cnc1NCCCn1ccnc1 | 99 | 98 | 32
O=C(Nc1cccc(CN2CCN(Cc3ccc(O)cc3)CC2)c1)c1cc2ccccc2s1.O=C(O)C(F)(F)F | 100 | 26 | 15
Cl.Nc1c2c(nc3cc(NC(=O)c4ccc([N+](=O)[O-])cc4)ccc13)CCCC2 | 100 | 58 | 11
CCc1cn2c3c(cc(C(=O)N[C@@H](Cc4ccccc4)[C@H](O)CNC4CC4)cc13)N(CC)S(=O)(=O)CC2.O=CO | 98 | 99 | 13
COc1cc2c(cc1C(F)(F)F)N(C(=O)Nc1cc(F)c(F)c(-c3cccnc3)c1)CC2 | 90 | 15 | 20
COc1ccc(Cc2c(N)nc3nc(N)nc(N)c3c2C)cc1.Cl | 94 | 3 | 64
Cl.Oc1ccccc1CNCC12CC3CC(CC(C3)C1)C2 | 98 | 99 | 0
CO/C(=C\C=C/c1cc2cc(Cl)c(Cl)cc2[nH]1)C(=O)NC1CC(C)(C)N(C)C(C)(C)C1 | 93 | 34 | 65
CN1CCC(C(=O)N(Cc2ccc(-c3ccc(CNCCc4ccc(S(C)(=O)=O)cc4)cn3)cc2)Cc2cccc(F)c2)CC1.O=C(O)C(F)(F)F | 98 | 90 | 10
COc1cc(Br)c(S(=O)(=O)n2cc(CN3CCC(N)CC3)c3cc(Cl)ccc32)cc1OC.O=C(O)C(F)(F)F | 99 | 32 | 27
CCCCCCCCNCCCSCCCNCCCCCCCC.Cl | 97 | 47 | 63
Cc1nc(-c2cccc(Nc3nccc(NCC(O)c4ccccc4C)n3)c2)cs1 (centres undefined) | 92 | 14 | 38
COc1ccc(CNCCc2cccs2)cc1-c1cccc(S(=O)(=O)NCCN2CCCC2)c1.O=C(O)C(F)(F)F | 98 | 41 | 56
O=C(CCNc1ccnc(NCCc2ccccc2)n1)Nc1ccccc1.O=C(O)C(F)(F)F | 89 | 19 | 7
Br.Cc1cccc2c(CON3C(N)=NC(N)=NC3(C)C)cccc12 | 94 | 94 | 64
Cc1ccc(CN2CCC(Oc3cccc(NC(=O)c4ccc(C(F)(F)F)cc4)c3)CC2)cc1.O=C(O)C(F)(F)F | 92 | 15 | 37
O=c1cc(NCCCN(Cc2cc3c(Cl)cc(Cl)cc3[nH]2)Cc2cc3c(Cl)cc(Cl)cc3[nH]2)[nH]c2ccccc12 | 87 | 80 | 23
COc1ccccc1CCNc1nc(C)cc(N[C@@H](CC(C)C)C(=O)NCc2cccc(F)c2)n1.O=C(O)C(F)(F)F | 94 | 79 | 20
COc1ccc2nccc([C@@H](O)CN3CCC(NC(=O)COc4nc(SCc5ccc(F)cc5)nc5c4CCC5)CC3)c2c1 | 96 | 78 | 29

Source: ChEMBL document CHEMBL1157539, “Thousands of chemical starting points for antimalarial lead identification” (Nature, 2010)
